Hits are enriched below; roughly 7.3% of the tested compounds scored in any of these assays.
FLuc inh: Photinus pyralis luciferase inhibition. P08659. purified P. pyralis luciferase, luminescence, biochemical. Potency, µM (series often up to 115 µM), actives largely listed as inhibitors. 76,000 compounds, 2.5% hits. AID 1347043; further: potency means the concentration at half of the fitted maximal effect; nearly all actives have a fitted effect of over 65% in size
Target sequence (P08659 whole entry, looked up): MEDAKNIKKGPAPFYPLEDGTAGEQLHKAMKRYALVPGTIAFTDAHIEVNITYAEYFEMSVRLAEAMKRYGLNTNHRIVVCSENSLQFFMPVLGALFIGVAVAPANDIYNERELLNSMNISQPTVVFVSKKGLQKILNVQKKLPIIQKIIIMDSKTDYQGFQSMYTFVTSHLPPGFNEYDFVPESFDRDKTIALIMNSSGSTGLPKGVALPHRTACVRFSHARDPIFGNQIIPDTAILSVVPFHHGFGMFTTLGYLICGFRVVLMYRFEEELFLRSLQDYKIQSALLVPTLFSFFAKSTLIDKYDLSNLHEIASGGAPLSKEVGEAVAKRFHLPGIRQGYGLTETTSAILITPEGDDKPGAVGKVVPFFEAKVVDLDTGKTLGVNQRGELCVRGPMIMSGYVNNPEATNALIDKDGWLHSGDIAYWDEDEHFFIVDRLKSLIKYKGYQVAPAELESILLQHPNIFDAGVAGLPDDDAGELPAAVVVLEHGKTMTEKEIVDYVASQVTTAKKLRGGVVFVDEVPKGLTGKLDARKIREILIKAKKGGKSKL
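FLuc 10nM, D-luciferin 10uM, ATP 10uM, Mg acetate 10mM, Tris acetate pH 7.5, Tween/BSA; cpd qHTS; enzyme added last; CCD luminescence.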
3T3 cytotox: kills NIH 3T3 cells | 94,000 compounds, 4.3% hits | Potency, µM (highest dose often 96.7 µM), for the others: top-dose activity change, negative = cytotoxicity, hits mostly inhibitors | NIH 3T3 viability, CellTiter-Glo ATP luminescence, 48-72 h; further: potency means the concentration at half of the fitted maximal effect; nearly all actives have a fitted effect of over 55% in size
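Mouse fibroblast NIH 3T3 cells, 400 per well, received compound via pintool and were incubated for 48 or 72 hr prior to CellTiter-Glo ATP luminescence measurement.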
HEK293 tox: kills HEK 293 cells; HEK 293 viability, ATP luminescence (CellTiter-Glo), 48-72 h; Potency, µM (highest dose often 115 µM), for the others: top-dose activity change, negative = cytotoxicity, hits mostly inhibitors; 94,000 compounds, 6.6% hits; further: potency means the concentration at half of the fitted maximal effect; nearly all actives have a fitted effect of over 60% in size
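250 HEK 293 cells/well; compound by pintool; incubated 48 or 72 hr at 37 degree Celsius; CellTiter-Glo added, 10 min RT, luminescence imaged.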
SNCA viab count: counter-screen for SNCA expression inhibitors: cell viability | 150,000 compounds, 0.12% hits | HEK-293-SNCA-luc viability, GF-AFC fluorescence, 24 h | Potency, µM (titrated, usually from 57.1 µM), for the others: top-dose activity change, negative = cytotoxicity, most hits filed as cytotoxic;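 further: potency means the concentration at half of the fitted maximal effect; 0% = DMSO-treated cells and -100% = medium-only wells without cells; nearly all actives have a fitted effect of over 30% in size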
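Cytotoxicity counterscreen: after 24 h compound treatment of genome-edited SNCA-luciferase HEK-293 cells, live-cell protease substrate GF-AFC read by fluorescence after 30 min; activity scaled between DMSO (0%) and medium-only (-100%), curves Hill-fitted.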
IP6K1 inhibitor: blocks human inositol hexakisphosphate kinase 1; Q92551; IP6K1 kinase, ADP-Glo luminescence, 2 h; stronger effect = lower value; activity change, % (series mostly up to about 58 µM); 140,000 compounds, 0.81% hits; in the data active means activity change below about -25%
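ADP-Glo luminescence measures ADP made by human IP6K1 during a 2 h RT reaction with ATP/IP6 (mix at 1.3 mM/130 uM); top library doses 57.5 and 19.1 uM final.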
SNCA expr inhib: reduces expression of the alpha-synuclein gene. HEK-293 SNCA-luciferase knock-in, luminescence, 24 h. Potency, µM (highest dose often 57.2 µM), without a hit: top-dose activity change, negative = inhibition, usual class: inhibitors. 140,000 compounds, 0.17% hits;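 further: potency means the concentration at half of the fitted maximal effect; plate controls were DMSO cells for no effect and cell-free wells for full effect; nearly all actives have a fitted effect of over 45% in size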
The depositor's hits bear a star; i = inactive; ? = inconclusive; . = no result given; ! = not confirmed by another sample; [ ] = remark or other dose. Unless noted, the call rests on the fitted dose curve; in most records, active means well fitted curve in the direction sought with a large enough effect; inconclusive means small, poorly fitted or top-dose-only effect, or another doubt; inactive means no such curve, though single readings can be large; an effect the other way counts as inactive or inconclusive. Unless noted, on the % scale 0 is the no-effect control and ±100 the full control effect.

SMILES	FLuc inh	3T3 cytotox	HEK293 tox	SNCA viab count	IP6K1 inhibitor	SNCA expr inhib
COc1ccc(C(=O)N2CC(c3nnc(C(C)C)o3)C3(CCOCC3)C2)cc1OC (centres undefined)	i	-8.0%	-0.4%	-1.5%	5.2	-20.0%
COc1ccccc1-c1[nH]nc2ncc(-c3ccccc3F)nc12	i	35.5µM*	?	29.4%[87.6 µM]	31.7	-15.7%[87.6 µM]
O=C(CCc1nnn2c1CN(C(=O)Nc1ccc3c(c1)OCCO3)CC2)N1CCCC1	i	-12.7%	-6.1%	1.6%	14.8	?
C[C@@H](NC(=O)C[C@@H]1c2nc(-c3cccnc3)sc2C[C@@H]2[C@](C)(CO)[C@H](O)CC[C@]21C)c1ccccc1	i	20µM*	?	-6.4%	-4.4	-3.1%
CCCn1ncnc1C(C)NC(=O)C1CCN(C(=O)C2CC2)CC1 (centres undefined)	i	-4.7%	-3.3%	5.0%	-12.3	?
O=C1NC2(CCN(Cc3ccc(OC(F)(F)F)cc3)CC2)COc2ccccc21	i	i	2.8%	5.4%	9.6	-5.2%
COc1ccc(CN2Cc3cc(NC(=O)Cc4ccc(F)cc4)ccc3OC(C)C2=O)cc1 (centres undefined)	i	?	39.8µM*	2.1%	-1.1	-7.5%
CN(C)c1cccc(C(=O)N2CCCC(n3cc(-c4nc(-c5ccccc5)no4)nn3)C2)c1 (centres undefined)	?	?	?	-17.7%	18.5	69.2%
COCCn1ccc2c(C3=CCOCC3)nc(-c3cccc(O)c3)cc21	i	?	?	-11.8%[87.6 µM]	-0.1	6.2%[87.6 µM]
CC1Oc2ccc(NC(=O)Cc3ccccc3)cc2CN(Cc2ccc(F)cc2)C1=O (centres undefined)	i	?	44.7µM*	?	-0.8	6.8%
COc1ncccc1-c1cnc2[nH]cc(CC(=O)Nc3cccc(Cl)c3)c2c1	i	?	31.6µM*	?	27.5	13.1%[87.6 µM]
Cc1nc([C@H]2CCN(Cc3ccccc3)C[C@H]2NC(=O)C2CCOCC2)n[nH]1	i	i	i	-3.4%[12.5 µM]	20.6	48.3%
Cn1ncc2c(C(=O)NC3CC3)cc(-c3cccnc3)nc21	.	39.8µM*!	63.1µM*!	-0.7%[87.6 µM]	6.4	10.2%[87.6 µM]
COc1cccc(-c2ccc(CN3C4CCC3CN(C(=O)Nc3ccccc3F)C4)cc2)c1	?	35.5µM*!	39.8µM*!	3.2%	-9.6	45.8%
Cc1ccc(CN2CCc3nc(C(C)C)nc(-c4ccc(O)cc4)c3C2)cc1	i	?	?	8.2%	-8.2	-6.7%
CN1c2cc(C(=O)Nc3ccc(C#N)cc3)ccc2C(=O)N2CCCCC21 (centres undefined)	i	35.5µM*	?	2.1%[12.5 µM]	4.7	?
CC1(C)C(=O)N(Cc2ccccc2)[C@H]2CN(CC3CCOC3)C[C@H]2[S+]1(=O)[O-] (some centres undefined)	i	89.1µM*	i	0.2%[87.6 µM]	32.3	2.0%[87.6 µM]
CC(C)C(=O)NCC1CN(Cc2ccccc2)C(=O)c2c(ccnc2-c2ccc(OCC(=O)O)cc2)O1 (centres undefined)	i	?	25.1µM*	?	6.5	2.82µM*
COc1ccc(-c2ccc(C(=O)N3CCN(C(=O)c4ccc(C(F)(F)F)cc4)CC3)cc2)nn1	.	-7.4%	-6.5%	.	8.8	.
COCCn1c(=O)c2c(n1Cc1ccccc1)CN(C(=O)c1cc3ccccc3[nH]1)CC2	i	?	-10.8%[172 µM]	2.5%[87.6 µM]	0.1	-0.9%[87.6 µM]
O=C(c1ccccc1Cl)N1CCC2(CC1)CC(=O)N(c1ccccc1)c1ccccc1O2	i	?	79.4µM*	7.0%	-2.8	-20.1%
Cc1ccccc1-c1noc(CNCc2cc(F)ccc2C(F)(F)F)n1	i	-17.5%	-21.4%	-2.8%	2.2	17.2%
O=C(NCC1CC1)c1cn2cc(-c3ccccc3)sc2n1	.	?	100µM*	7.7%[87.6 µM]	-6.0	148.0%[87.6 µM]
Cc1noc(C)c1S(=O)(=O)N1CCCC1c1nncn1C1CCCC1 (centres undefined)	.	-18.1%	-21.5%	3.3%	15.8	9.3%
COc1ccc(-c2nc3sc(CCNC(=O)c4ccc(Br)o4)c(C)n3n2)cc1	.	.	.	?	6.3	23.6%
SMILES	FLuc inh	3T3 cytotox	HEK293 tox	SNCA viab count	IP6K1 inhibitor	SNCA expr inhib
Cc1cccc(CN2CCCCCNC(=O)CC2c2ccccc2)c1 (centres undefined)	i	39.8µM*	?	-6.5%	13.4	-7.5%
Cc1noc(C)c1Cc1ccc(C(=O)N2CCC3(CC2)CC(Cc2ccc(F)cc2)CCO3)o1 (centres undefined)	.	?	28.2µM*	-13.3%	5.9	2.5%
COC(=O)NC1CCCN(Cc2cccc(-c3ccc(C)c(Cl)c3)c2)C1 (centres undefined)	.	?	44.7µM*	11.6%	-9.9	1.5%
O=C(CC(c1cccc([N+](=O)[O-])c1)c1c[nH]c2ccccc12)NCCc1ccccc1 (centres undefined)	i	25.1µM*	31.6µM*	?	-5.7	-2.2%
NC(=O)c1cccc(-c2cc(-c3cccnc3)c3cncn3c2)c1	i	?	?	-9.7%[87.6 µM]	294.4	-0.2%[87.6 µM]
N#Cc1ccc2nc([C@H]3CCN(Cc4ccccc4)C3)[nH]c2c1	?	39.8µM*	50.1µM*	-19.0%[87.6 µM]	0.1	?
O=C(c1nccc2ccccc12)N1CCC(Cc2nc(C3CC3)n[nH]2)C1 (centres undefined)	i	-23.8%	-15.7%	11.9%	-1.5	25.0%
COC1CCN(C(=O)Cc2c[nH]c3ncc(-c4cccnc4)cc23)CC1	i	79.4µM*	3.6%[172 µM]	-14.1%[87.6 µM]	-10.7	5.4%[87.6 µM]
CCc1cnn2c(NCc3ccc[n+]([O-])c3)cc(N3CCCC[C@@H]3CCO)nc12	.	.	.	?	.	0.0607µM*
CC(CCc1ccccc1)NC(=O)C1CCN(c2cc(C(F)(F)F)ncn2)CC1 (centres undefined)	i	?	?	4.8%	12.5	-22.7%
O=C(C1CCCC1)N1CCC(c2noc(CO)n2)C1 (centres undefined)	i	-10.4%	-17.6%	-6.7%	-2.8	2.7%
Cc1ncsc1CN1CCC2(CC1)CC(CC(=O)NC1CC1)CCO2 (centres undefined)	i	i	15.7%	0.6%	19.9	-1.9%

Screens deposited in PubChem by National Center for Advancing Translational Sciences (NCATS).
